The record followed here is PubChem BioAssay (NCATS).

Records with an inconclusive call do not appear. Active and inactive are the calls of the source. Unless noted, calls follow the shape of the dose curve; as a rule, active = well fitted curve in the direction sought with a large enough effect; inconclusive = small, poorly fitted or top-dose-only effect, or another doubt; inactive = no such curve, though single readings can be large; an effect the other way counts as inactive or inconclusive.

The target of test [1] is Lysosomal acid glucosylceramidase (Homo sapiens) (UniProt P04062). Briefly: Glucocerebrosidase-p2 (AID 348; in the data active = potency below about 10 µM; also: potency is read from the fitted curve at half-maximal effect). The following applies: purified GBA, blue fluorogenic substrate, 40 min. A digest of the protocol:
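Compounds titrated from 0.6 nM upwards against 0.2 nM enzyme in pH 5.9 citric acid/KH2PO4, taurocholate, tween-20; blue fluorogenic substrate 80 uM, 40 min room temperature, stopped and read Ex 365/Em 440 for AC50.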

Test [2] is described as follows: AP1 Signaling Pathway (AID 357; active = well fitted curve in either direction with a large enough effect, not every such curve was filed as active;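 also: ME-180 reporter cells stimulated with EGF at its EC50 level; % is scaled to controls: 0 for no effect and ±100 for the full control effect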). Conditions: ME-180 AP-1-bla reporter, EGF-induced, beta-lactamase ratio, 5 h; at 7.69 µM (top of the series) unless noted. A digest of the protocol:
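Titration-series screen for positive or negative modulators of EC50 EGF-induced signaling in ME-180 cells carrying an AP-1-driven beta-lactamase reporter. After 5 hours at 37 degrees Celsius, CCF4 460nm/530nm emission ratio gave %Activity; AC50 values derived.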

In test [3] the target is Cytochrome P450 1A2 (Homo sapiens) (UniProt P05177). Put plainly: p450-cyp1a2 (AID 410; calls by dose curve; also: potency is read from the fitted curve at half-maximal effect;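 as to activity change, negative = inhibition: -100% = full effect of reference inhibitor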). The following applies: recombinant CYP1A2, luciferin-ME demethylation, luminescence; series mostly up to 57 µM. A digest of the protocol: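 Inhibition was calculated relative to 57 uM furafylline (full inhibition). The reaction used human CYP1A2 at 20nM with Luciferin-ME at its Km, 100uM, driven by an NADPH-regenerating system for 60 min at room temperature.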
Cytochrome P450 1A2 (Homo sapiens), sequence (P05177 whole entry, looked up): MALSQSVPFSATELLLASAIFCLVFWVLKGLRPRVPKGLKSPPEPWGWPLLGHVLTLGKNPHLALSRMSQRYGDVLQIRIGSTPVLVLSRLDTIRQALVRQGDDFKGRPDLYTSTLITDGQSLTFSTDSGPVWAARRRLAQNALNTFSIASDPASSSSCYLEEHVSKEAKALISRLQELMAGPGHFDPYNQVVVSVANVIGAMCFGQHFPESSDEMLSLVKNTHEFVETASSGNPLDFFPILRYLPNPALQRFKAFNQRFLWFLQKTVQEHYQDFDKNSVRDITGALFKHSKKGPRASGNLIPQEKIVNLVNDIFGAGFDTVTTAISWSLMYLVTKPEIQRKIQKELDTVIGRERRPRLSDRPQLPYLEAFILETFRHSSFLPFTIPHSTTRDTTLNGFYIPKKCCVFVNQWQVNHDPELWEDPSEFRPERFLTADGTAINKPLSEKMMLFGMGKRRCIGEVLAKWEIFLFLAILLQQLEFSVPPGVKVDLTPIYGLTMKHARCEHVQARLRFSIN

The nature of test [4]: NFAT Signaling Pathway (AID 444; active = well fitted curve in either direction with a large enough effect, not every such curve was filed as active;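 also: carbachol stimulus at about its EC50 of 1 µM final; % is scaled to controls: 0 for no effect and ±100 for the full control effect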). The following applies: Jurkat NFAT-bla M1, carbachol, beta-lactamase ratio, 5 h; at 7.69 µM (top of the series) unless noted. A digest of the protocol:
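Read-out: CCF4 FRET ratio (460 nm/530 nm) after 1 h RT dye loading, used for %activity and AC50 from titration series. Cells: Jurkat NFAT-β-lactamase/M1 line, treated with compound plus 1 uM carbachol for 5 h, 37 °C.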

Test [5] can be described thus: Stat Signaling Pathway (AID 446; active = well fitted curve in either direction with a large enough effect, not every such curve was filed as active;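 also: ME-180 cervical cancer cells given 40 pM IL-6 alongside compound; SIE-controlled beta-lactamase reporter measured as 460/530 nm FRET emission ratio; % is scaled to controls: 0 for no effect and ±100 for the full control effect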). The following applies: ME-180 (cervical carcinoma) SIE beta-lactamase reporter, IL-6 stimulated, 5 h; at 7.69 µM (top of the series) unless noted. A digest of the protocol:
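ME-180 SIE-bla cells; overnight plating; cpd + IL-6 40 pM, 5 h, 37 C; LiveBLAzer 2.5 h RT; 460/530 nm emission ratio. Normalized to 300 pM IL-6 and 125 nM JAK inhibitor controls.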

Test [6] addresses Glucocorticoid receptor (Homo sapiens) (UniProt P04150). Put plainly: GR-GFP Redistribution (AID 450;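 active = compounds whose dose series gives a full or clear partial fitted curve of increased nuclear translocation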; also: potency is read from the fitted curve at half-maximal effect). The following applies: U2OS GR-GFP nuclear translocation, laser cytometry, 2 h.
Test [7] shares this target. Briefly: GR-EFC Redistribution (AID 451; calls by dose curve; also: potency is read from the fitted curve at half-maximal effect). Conditions: CHO-K1 GR-EFC translocation, beta-gal luminescence, 2 h. A digest of the protocol:
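Translocation of GR-ED fusion to nuclear EA restores b-gal, read by luminescence after 1 h room-temperature detection. Engineered CHO-K1 biosensor cells, 1,000/well, exposed 2 h at 37 C to titrations up to 46 uM final.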

The target of test [8] is Mitogen-activated protein kinase 10 (Mus musculus) (UniProt Q61831). Put plainly: JNK3 AlphaScreen Assay (AID 530; active = well fitted curve in either direction with a large enough effect, not every such curve was filed as active;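 also: kinase came from lysate of stimulated human HepG2 cells; signal reports phosphorylation of biotinylated GST-cJun 1-79 at Ser73 with 10 µM ATP; % is scaled to controls: 0 for no effect and ±100 for the full control effect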). The following applies: JNK3 lysate, c-Jun phosphorylation; series mostly up to 57.1 µM. A digest of the protocol: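 Room-temperature AlphaScreen kinase assay; pre-activated HepG2 lysate as JNK3 source, biotin-GST-cJun(1-79) substrate, 10 uM ATP, compound 15 min preincubation.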
Background: Alpha assays give light when donor and acceptor beads are brought close together.

For test [9], the target named is Cytochrome P450 3A4 (Homo sapiens) (UniProt P08684). Briefly: qHTS Assay for Activators of Cytochrome P450 3A4 (AID 885). Also: nearly all actives have a fitted effect of over 65% in size. The following applies: recombinant CYP3A4, Luciferin-PPXE luminescence, 60 min; series mostly up to 57.1 µM. A digest of the protocol:
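20nM CYP3A4 + 25uM Luciferin-PPXE (=KM), 200mM KPO4; cpd 10 min RT; NADPH regen, 60 min RT; stop w/ detection buffer, 20 min; luminescence. Normalized to 57 uM ketoconazole.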
For orientation: qHTS replaces the single test concentration by a dilution series.

Test [10] can be described thus: qHTS Assay for Lipid Storage Modulators (AID 1519; calls by dose curve). Conditions: Drosophila S3 cells, BODIPY lipid droplet/cell ratio, laser cytometry, cells loaded with oleic acid; for activity change, negative = inhibition: at 57.5 µM (top of the series). A digest of the protocol: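 Cells seeded at 5,000 per well were treated with compounds over a concentration series and loaded with oleic acid (400 uM, as added). Lipid droplet fluorescence (488 nm excitation, 500-530 nm channel) was read by laser-scanning cytometry and normalized to 20 uM Triacsin C.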

For test [11], the target named is Dual specificity protein kinase CLK4 (Homo sapiens) (UniProt Q9HAZ1). Put plainly: qHTS Assay for Inhibitors of CDC-like Kinase 4 (Kinase-Glo Assay) (AID 1770). Also: nearly all actives have a fitted effect of over 65% in size. Also: potency is read from the fitted curve at half-maximal effect. The following applies: recombinant Clk4, Kinase-Glo ATP depletion luminescence; series mostly up to 66.7 µM. A digest of the protocol:
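25 nM Clk4 with 100 uM RS repeat peptide and 1 uM ATP (final) in Tris pH7.5, 10 mM MgCl2, 4.5 h at room temperature. Remaining ATP measured by Kinase-Glo luciferase luminescence.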

For test [12] the target is unchanged. Briefly: qHTS Assay for Inhibitors of CDC-like Kinase 4 (ADP-Glo Assay) (AID 1771). Also: nearly all actives have a fitted effect of over 70% in size. Also: potency is read from the fitted curve at half-maximal effect. Conditions: recombinant CLK4, ADP-Glo luminescence; series mostly up to 80 µM. A digest of the protocol:
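Kinase reaction: Clk4 at 25 nM, RS repeat peptide substrate at 100 uM, ATP at 1 uM, 1 hr, room temperature. Product ADP detected as luciferase signal via ADP-Glo.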

For test [13] the target is unchanged. Put plainly: qHTS Assay for Inhibitors of CDC-like Kinase 4 (ADP-FP Assay) (AID 1795). Also: nearly all actives have a fitted effect of over 60% in size. Also: potency is read from the fitted curve at half-maximal effect. Conditions: Transcreener ADP fluorescence polarization; series mostly up to 50 µM. A digest of the protocol:
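Recombinant Clk4 (6.25 nM) phosphorylated 100 uM RS repeat peptide with 1 uM ATP in 25 mM Tris pH 7.5, 10 mM MgCl2, 0.5 mM EGTA, 2.5 mM DTT, 0.01% Triton X-100 for 1 h. ADP was detected by Transcreener ADP2 competitive fluorescence polarization after 30 min at room temperature.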

The target in test [14] is Ubiquitin carboxyl-terminal hydrolase 1 (Homo sapiens) (UniProt O94782). Put plainly: Inhibitors of USP1/UAF1: Pilot qHTS (AID 504865).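 Also: rhodamine fluorescence freed from ubiquitin-rhodamine substrate followed over time; top concentration of the series differs between compounds; % is scaled to controls: 0 for no effect and ±100 for the full control effect; nearly all actives have a fitted effect of over 35% in size.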 The following applies: purified USP1/UAF1, Ub-rhodamine cleavage fluorescence; series mostly up to 54.9 µM. A digest of the protocol: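 USP1/UAF1 complex at 1 nM preincubated 15 min at room temperature with compound, then Ub-Rho substrate added at 150 nM final. Fluorescence (480/540 nm) read kinetically in 50 mM HEPES pH 7.8, 0.5 mM EDTA, 1 mM TCEP, 0.1 mg/ml BSA, 0.01% Tween-20.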
Ubiquitin carboxyl-terminal hydrolase 1 (Homo sapiens), sequence (O94782 whole entry, looked up): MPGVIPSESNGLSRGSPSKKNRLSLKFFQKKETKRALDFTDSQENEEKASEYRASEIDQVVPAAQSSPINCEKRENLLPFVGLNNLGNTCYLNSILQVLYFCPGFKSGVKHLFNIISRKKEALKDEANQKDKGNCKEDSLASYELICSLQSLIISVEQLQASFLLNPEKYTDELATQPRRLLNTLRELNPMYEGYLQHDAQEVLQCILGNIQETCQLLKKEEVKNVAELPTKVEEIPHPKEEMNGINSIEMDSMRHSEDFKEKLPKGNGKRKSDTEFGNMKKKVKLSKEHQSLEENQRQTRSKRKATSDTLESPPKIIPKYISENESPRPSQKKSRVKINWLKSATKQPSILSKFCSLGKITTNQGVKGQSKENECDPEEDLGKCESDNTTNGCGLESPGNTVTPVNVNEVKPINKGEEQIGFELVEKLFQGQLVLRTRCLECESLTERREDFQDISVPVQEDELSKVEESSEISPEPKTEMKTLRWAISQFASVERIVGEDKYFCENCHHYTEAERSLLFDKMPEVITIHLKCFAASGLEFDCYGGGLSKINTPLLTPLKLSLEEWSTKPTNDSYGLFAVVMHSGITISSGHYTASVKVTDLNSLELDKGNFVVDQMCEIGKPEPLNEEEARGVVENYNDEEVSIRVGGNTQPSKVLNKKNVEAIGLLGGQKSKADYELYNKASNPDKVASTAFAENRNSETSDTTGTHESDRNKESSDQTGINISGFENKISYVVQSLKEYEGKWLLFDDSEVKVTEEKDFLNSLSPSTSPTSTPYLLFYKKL

Test [15] in a line: Primary qHTS for small molecule stabilizers of the endoplasmic reticulum resident proteome: Secreted ER Calcium Modulated Protein (SERCaMP) assay (AID 1508630). Also: % is scaled to controls: 0 for no effect and ±100 for the full control effect. Conditions: SH-SY5Y GLuc-SERCaMP (Gaussia luciferase released on ER calcium loss) secretion, thapsigargin, luminescence; series mostly up to 38.4 µM. A digest of the protocol: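 GLuc-SERCaMP-expressing SH-SY5Y cells, pretreated 16 h with compound, are challenged with thapsigargin to empty ER calcium stores; after 4 h, coelenterazine is added directly to the medium and luminescence is imaged.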

The target in test [16] is 3',5'-cyclic-AMP phosphodiesterase 4B (Homo sapiens) (UniProt Q07343). Put plainly: qHTS Assay for Inhibitors of PDE-IV (AID 607; active = well fitted activation curve with a large enough effect in the main read-out, with a control signal flat, not every such curve was filed as active; also: % of control where 0% means no effect). Conditions: HEK293 ACTOne CNG channel cells, membrane potential fluorescence; series mostly up to 22.9 µM. A digest of the protocol:
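ACTOne HEK293 cells carry a modified cAMP-gated CNG channel and express endogenous PDE4; plated 1000 cells/well, compounds up to 22.9 uM final. Membrane-potential dye fluorescence (ex 535/em 590) was read; parental cells received 10 uM forskolin + 100 uM RO 20-1724.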

The target in test [17] is Cytochrome P450 2C9 (Homo sapiens) (UniProt P11712). Put plainly: qHTS Assay for Inhibitors and Substrates of Cytochrome P450 2C9 (AID 883). Also: nearly all actives have a fitted effect of over 60% in size. Also: potency is read from the fitted curve at half-maximal effect. Conditions: recombinant CYP2C9, luciferin-H luminescence, 60 min; series mostly up to 57.1 µM. A digest of the protocol: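 Inhibition of CYP2C9 is scored as loss of luminescence, with 57uM sulphaphenazole defining 100% inhibition. Substrate Luciferin-H is used at 100uM, equal to its KM; enzyme at 10nM in 25mM KPO4, 60 min at 37C with NADPH regeneration.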
Cytochrome P450 2C9 (Homo sapiens), sequence (P11712 whole entry, looked up): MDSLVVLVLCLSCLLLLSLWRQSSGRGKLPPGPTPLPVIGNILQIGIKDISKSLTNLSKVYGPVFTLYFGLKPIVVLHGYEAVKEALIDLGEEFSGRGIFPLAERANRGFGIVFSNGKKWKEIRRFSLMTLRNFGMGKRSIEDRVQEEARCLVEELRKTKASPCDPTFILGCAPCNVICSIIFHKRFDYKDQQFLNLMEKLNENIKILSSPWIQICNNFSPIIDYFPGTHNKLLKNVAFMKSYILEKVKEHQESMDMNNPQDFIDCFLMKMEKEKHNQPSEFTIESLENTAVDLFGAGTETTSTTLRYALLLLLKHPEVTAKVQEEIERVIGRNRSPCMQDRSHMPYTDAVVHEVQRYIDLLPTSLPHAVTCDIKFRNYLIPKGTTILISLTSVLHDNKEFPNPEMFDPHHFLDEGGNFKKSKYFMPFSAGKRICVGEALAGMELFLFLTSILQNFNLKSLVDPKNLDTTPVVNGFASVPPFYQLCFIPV

Test [18] deals with Cytochrome P450 3A4 (Homo sapiens) (UniProt P08684). Put plainly: qHTS Assay for Inhibitors and Substrates of Cytochrome P450 3A4 (AID 884). Also: potency is read from the fitted curve at half-maximal effect; nearly all actives have a fitted effect of over 50% in size. Conditions: recombinant CYP3A4, Luciferin-PPXE luminescence; series mostly up to 57.1 µM. A digest of the protocol: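 20 nM human CYP3A4 with 25 uM Luciferin-PPXE (at KM) in 200 mM KPO4, preincubated 10 min with compound; NADPH regeneration started a 60 min RT reaction. Luciferin detected by luminescence, normalized to 57 uM ketoconazole as full inhibition.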
Cytochrome P450 3A4 (Homo sapiens), sequence (P08684 whole entry, looked up): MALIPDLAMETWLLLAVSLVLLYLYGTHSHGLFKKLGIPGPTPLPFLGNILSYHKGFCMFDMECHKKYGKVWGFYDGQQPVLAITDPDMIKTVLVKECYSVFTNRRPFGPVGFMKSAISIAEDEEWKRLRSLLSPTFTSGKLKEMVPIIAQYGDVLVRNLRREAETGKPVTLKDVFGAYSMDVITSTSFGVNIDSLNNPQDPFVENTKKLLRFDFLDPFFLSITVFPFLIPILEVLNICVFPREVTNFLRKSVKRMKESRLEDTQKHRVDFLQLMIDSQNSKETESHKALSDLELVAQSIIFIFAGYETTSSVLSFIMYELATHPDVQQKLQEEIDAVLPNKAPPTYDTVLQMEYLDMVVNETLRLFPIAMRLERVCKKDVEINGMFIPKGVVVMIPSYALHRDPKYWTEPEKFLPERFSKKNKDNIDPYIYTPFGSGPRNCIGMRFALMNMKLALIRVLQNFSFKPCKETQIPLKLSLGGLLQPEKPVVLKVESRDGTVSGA

The target in test [19] is Cytochrome P450 2C19 (Homo sapiens) (UniProt P33261). Briefly: qHTS Assay for Inhibitors and Substrates of Cytochrome P450 2C19 (AID 899). Also: potency is read from the fitted curve at half-maximal effect; nearly all actives have a fitted effect of over 60% in size. Conditions: recombinant CYP2C19, luciferin-H EGE luminescence; series mostly up to 57.1 µM. A digest of the protocol:
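5nM enzyme + 10uM Luciferin-H EGE (=KM), 50mM KPO4; cpd pin-transferred, 10 min 37C; NADPH regen, 60 min 37C; stopped w/ luciferin detection reagent, 20 min; luminescence. Normalized to 57uM ketoconazole (AC100).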

Where [20] appears, read: measured here: cell count channel max response.
The mark [21] stands for this setting: measured here: lipid channel max response.

Dual specificity protein kinase CLK4 (Homo sapiens), sequence (Q9HAZ1 whole entry, looked up): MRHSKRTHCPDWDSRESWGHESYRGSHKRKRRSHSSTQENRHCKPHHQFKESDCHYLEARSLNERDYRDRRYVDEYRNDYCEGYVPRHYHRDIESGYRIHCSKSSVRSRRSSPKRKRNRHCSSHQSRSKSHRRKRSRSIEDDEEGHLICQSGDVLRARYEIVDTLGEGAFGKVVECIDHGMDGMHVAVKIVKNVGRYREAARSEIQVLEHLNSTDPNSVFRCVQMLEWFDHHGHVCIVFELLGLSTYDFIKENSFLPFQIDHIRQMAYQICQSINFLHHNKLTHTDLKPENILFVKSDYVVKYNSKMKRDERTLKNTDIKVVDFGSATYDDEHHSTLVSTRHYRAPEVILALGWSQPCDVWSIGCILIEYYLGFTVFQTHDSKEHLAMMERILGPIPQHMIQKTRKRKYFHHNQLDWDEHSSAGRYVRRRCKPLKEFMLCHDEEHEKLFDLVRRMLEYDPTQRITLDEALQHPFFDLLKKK
Lysosomal acid glucosylceramidase (Homo sapiens), sequence (P04062 whole entry, looked up): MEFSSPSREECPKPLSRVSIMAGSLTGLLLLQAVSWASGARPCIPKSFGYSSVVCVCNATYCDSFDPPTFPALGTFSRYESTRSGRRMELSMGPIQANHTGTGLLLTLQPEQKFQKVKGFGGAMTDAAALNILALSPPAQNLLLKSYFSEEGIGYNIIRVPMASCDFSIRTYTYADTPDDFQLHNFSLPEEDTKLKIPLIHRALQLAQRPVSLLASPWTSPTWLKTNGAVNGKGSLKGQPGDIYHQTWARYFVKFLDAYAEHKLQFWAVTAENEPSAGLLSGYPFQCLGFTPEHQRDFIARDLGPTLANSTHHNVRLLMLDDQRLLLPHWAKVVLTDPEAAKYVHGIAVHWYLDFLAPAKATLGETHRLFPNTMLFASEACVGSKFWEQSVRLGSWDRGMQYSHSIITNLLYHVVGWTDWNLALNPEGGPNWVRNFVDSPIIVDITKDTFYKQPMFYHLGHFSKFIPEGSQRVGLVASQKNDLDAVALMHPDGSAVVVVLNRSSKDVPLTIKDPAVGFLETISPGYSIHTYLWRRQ
3',5'-cyclic-AMP phosphodiesterase 4B (Homo sapiens), sequence (Q07343 whole entry, looked up): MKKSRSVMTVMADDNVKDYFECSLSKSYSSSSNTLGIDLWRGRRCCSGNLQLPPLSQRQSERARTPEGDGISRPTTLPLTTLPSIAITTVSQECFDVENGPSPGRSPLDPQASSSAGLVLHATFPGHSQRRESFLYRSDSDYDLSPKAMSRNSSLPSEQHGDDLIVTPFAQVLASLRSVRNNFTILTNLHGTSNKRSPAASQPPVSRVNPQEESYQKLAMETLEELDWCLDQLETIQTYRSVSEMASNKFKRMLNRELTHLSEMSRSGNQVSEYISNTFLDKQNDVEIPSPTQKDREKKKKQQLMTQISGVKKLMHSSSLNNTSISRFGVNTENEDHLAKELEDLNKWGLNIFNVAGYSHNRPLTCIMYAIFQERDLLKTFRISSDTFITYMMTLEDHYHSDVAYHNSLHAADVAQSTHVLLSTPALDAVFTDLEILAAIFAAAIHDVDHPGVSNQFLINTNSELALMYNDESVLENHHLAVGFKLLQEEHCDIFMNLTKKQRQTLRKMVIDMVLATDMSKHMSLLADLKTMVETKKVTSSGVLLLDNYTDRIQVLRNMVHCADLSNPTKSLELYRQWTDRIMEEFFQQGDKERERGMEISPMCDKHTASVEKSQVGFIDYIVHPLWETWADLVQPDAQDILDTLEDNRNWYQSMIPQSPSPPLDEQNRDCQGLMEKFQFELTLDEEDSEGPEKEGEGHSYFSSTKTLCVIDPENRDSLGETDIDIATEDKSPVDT
Glucocorticoid receptor (Homo sapiens), sequence (P04150 whole entry, looked up): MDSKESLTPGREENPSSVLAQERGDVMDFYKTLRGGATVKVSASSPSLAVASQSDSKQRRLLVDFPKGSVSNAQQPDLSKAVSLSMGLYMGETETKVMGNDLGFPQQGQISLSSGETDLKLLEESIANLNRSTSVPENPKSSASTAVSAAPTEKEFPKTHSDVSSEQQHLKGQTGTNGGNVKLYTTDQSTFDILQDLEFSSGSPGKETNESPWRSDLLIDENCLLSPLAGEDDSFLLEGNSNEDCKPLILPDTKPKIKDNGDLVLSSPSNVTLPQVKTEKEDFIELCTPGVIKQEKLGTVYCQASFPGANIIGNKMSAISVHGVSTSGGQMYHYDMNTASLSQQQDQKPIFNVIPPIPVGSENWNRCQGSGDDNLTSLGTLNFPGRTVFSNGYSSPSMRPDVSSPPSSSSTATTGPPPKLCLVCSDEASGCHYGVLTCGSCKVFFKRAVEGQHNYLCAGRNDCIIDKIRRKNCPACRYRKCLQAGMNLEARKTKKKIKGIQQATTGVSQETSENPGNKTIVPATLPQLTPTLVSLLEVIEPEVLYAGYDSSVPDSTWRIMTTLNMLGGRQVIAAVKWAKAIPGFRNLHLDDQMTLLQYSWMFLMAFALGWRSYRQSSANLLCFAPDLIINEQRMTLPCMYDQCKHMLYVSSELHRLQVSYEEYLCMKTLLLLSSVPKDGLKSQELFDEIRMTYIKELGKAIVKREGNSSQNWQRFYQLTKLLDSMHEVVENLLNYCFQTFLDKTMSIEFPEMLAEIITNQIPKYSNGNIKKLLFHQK

Regarding `Cc1cnc(CNc2ncncc2-c2c(C)noc2C)cn1`, the Potency in test [1] is > 11.4 µM (inactive); in test [6] it was > 46 µM (inactive); in [7], > 46 µM (inactive). The results for the activity change, negative = inhibition in test [2], in test [4] and in [10] were 5.13% (inactive), 1.67% (inactive) and 5.43% (inactive), respectively. The Potency entry in [3], in [9], in test [11], in test [12], in [13] and in test [14] was “inactive” in each case. Besides, in test [15], the Potency entry was “inactive”. Also, the activity, negative = inhibition in [5] is -8% (inactive). For the same compound, the result in [8] was inactive. Further, the max response was found to be 31% in test [10] (setting [20]) and 35% in test [10] (setting [21]).
`Cc1cnc(CNc2ncnc3ccc(-c4ccoc4)cc23)cn1`: the Potency in test [1] is > 11.4 µM (inactive); in test [3], 12.6 µM (active); in [6], > 46 µM (inactive); in test [7], > 46 µM (inactive); in test [11], 251 nM (active); in test [12] it was 224 nM (active). For the same compound, the Potency in test [13] is 224 nM (active). The activity change, negative = inhibition in [2] was -14.2% (inactive); in test [4], -6.73% (inactive); in [10], 0.59% (inactive). In addition, in test [5], the activity, negative = inhibition is -13.1% (inactive). Moreover, the outcome in [8] was inactive. Also, the Potency entry in [16], in [9], in [14] and in [15] was “inactive” in each case. Moreover, the max response in test [10] (setting [20]) came to 20.6%; in test [10] (setting [21]), 16.4%.
Turning to `O=c1c(CCc2ccccc2)nc2cncnc2n1Cc1ccc(F)cc1`, the Potency is > 11.4 µM (inactive) in [1]; 10 µM (active) in test [3]; > 9.22 µM (inactive) in test [6]; > 46 µM (inactive) in test [7]; 7.94 µM (active) in test [17]; 3.16 µM (active) in [18]. For the same compound, the Potency in [19] was 6.31 µM (active). The activity change, negative = inhibition in [2] was -7.12% (inactive); in test [4] it was -3.47% (inactive); in test [10] it was 5.86% (inactive). The activity, negative = inhibition in test [5] is -6.1% (inactive). For the same compound, the Potency result in [9], in test [11], in test [12], in test [13], in [14] and in test [15] was “inactive” each time. For the same compound, the max response in [10] (setting [20]) came to 18.7%; in [10] (setting [21]), 23.1%.
`COCCNc1ncncc1-c1c(C)noc1C`: the Potency is > 11.4 µM (inactive) in [1], > 46 µM (inactive) in test [6], > 46 µM (inactive) in test [7] and 5.01 µM (active) in test [18]. Besides, the activity change, negative = inhibition was 8.31% (inactive) in test [2], -1.26% (inactive) in [4], 23.1% [at 2.29 µM] (inactive) in test [17] and 3.6% (inactive) in test [10]. Moreover, the Potency entry in [3], in test [16], in [9], in test [11], in [12] and in [13] was “inactive” in each case. Also, the Potency entry in test [14] and in [15] was “inactive” throughout. Moreover, the activity, negative = inhibition in test [5] was 0.118% (inactive). Moreover, the compound was classed as inactive in test [8]. In addition, the results for the max response in test [10] (setting [20]) and in test [10] (setting [21]) were 19.7% and 24.5%, respectively.
Consider `COc1ccc(-c2nc3cnc(N4CCOCC4)nc3n(C[C@H]3CCCO3)c2=O)cc1`, for which the Potency in test [1] is > 11.4 µM (inactive); in test [3], 5.01 µM (active); in [6], > 9.22 µM (inactive); in [7], > 46 µM (inactive). Also, the activity change, negative = inhibition is 8.17% (inactive) in test [2], 15.8% (inactive) in test [4] and 1.98% (inactive) in [10]. Also, the activity, negative = inhibition in test [5] was 9.41% (inactive). The result in [8] was inactive. For the same compound, the Potency result in test [16], in [17], in test [11], in test [12], in test [13] and in test [14] was “inactive” each time. The Potency entry in [15] is “inactive”. In addition, the max response was 4.58% in test [10] (setting [20]) and 6.82% in [10] (setting [21]).
